This note sets out measurements from PMC13541613, “GHT-SELEX demonstrates unexpectedly high intrinsic sequence specificity and complex DNA binding of many human transcription factors”.

Assay in all cases: HT-SELEX; 20 mM HEPES pH 7, 140 mM KCl, 5 mM NaCl, 1 mM K2HPO4, 2 mM MgSO4, 100 uM EGTA, ZnSO4, 0.1% Tween20; room temperature, 1 h; high values mean tight binding
Holding throughout (conditions): protein: ivt; tags: eGFP (N-terminal); dsDNA, one strand shown

The target in one assay is ZNF721 full-length (Homo sapiens, UniProt Q8TF20-2 1-923). A digest of the protocol:
(§1)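 A tagged transcription factor, either full-length or its DNA-binding-domain fragment, was made in HEK293 lysate or cell-free extract, immobilised on beads and incubated with a randomized 40-base DNA library for 1 h at room temperature in HEPES/KCl low-stringency buffer containing Tween20. Washed beads were heat-eluted, and the bound DNA was PCR-amplified over successive cycles and Illumina-sequenced at ~3 million 60 bp reads per sample. The binding signal is the relative k-mer count in selected reads, where a higher value means tighter binding.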

The target in the next assay is ZNF721 DBD1 (Homo sapiens, UniProt Q8TF20-2 29-461). In outline: as §1
The target of another assay is ZNF721 DBD2 (Homo sapiens, UniProt Q8TF20-2 395-923). A digest of the protocol:
as §1

Chain of ZNF721 full-length (Q8TF20 other isoform, or with tags, fused parts or gaps): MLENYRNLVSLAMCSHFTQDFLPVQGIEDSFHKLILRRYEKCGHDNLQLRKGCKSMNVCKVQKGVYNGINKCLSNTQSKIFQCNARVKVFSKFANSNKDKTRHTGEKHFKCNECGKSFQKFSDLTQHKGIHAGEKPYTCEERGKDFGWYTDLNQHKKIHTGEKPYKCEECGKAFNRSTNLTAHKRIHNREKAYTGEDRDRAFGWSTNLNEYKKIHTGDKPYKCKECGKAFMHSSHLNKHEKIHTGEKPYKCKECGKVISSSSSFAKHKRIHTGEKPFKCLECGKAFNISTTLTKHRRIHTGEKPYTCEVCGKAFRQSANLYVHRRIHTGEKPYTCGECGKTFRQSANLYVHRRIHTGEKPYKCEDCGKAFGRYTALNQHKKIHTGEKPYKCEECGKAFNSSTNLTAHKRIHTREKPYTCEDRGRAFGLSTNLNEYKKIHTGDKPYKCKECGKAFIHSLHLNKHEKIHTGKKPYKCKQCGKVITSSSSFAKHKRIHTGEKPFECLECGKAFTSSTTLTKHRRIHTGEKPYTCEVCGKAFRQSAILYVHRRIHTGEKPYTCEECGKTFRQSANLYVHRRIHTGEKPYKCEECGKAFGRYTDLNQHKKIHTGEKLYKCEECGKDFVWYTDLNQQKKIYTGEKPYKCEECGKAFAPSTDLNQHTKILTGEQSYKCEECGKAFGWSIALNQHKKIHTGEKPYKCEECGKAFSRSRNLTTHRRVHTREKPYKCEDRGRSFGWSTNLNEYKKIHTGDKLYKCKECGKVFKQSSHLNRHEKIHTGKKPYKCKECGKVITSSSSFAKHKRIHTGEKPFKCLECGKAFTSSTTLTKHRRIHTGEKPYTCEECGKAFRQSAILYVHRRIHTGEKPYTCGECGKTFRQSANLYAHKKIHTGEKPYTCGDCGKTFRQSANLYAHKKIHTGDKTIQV
Chain of ZNF721 DBD2 (Q8TF20 383-911): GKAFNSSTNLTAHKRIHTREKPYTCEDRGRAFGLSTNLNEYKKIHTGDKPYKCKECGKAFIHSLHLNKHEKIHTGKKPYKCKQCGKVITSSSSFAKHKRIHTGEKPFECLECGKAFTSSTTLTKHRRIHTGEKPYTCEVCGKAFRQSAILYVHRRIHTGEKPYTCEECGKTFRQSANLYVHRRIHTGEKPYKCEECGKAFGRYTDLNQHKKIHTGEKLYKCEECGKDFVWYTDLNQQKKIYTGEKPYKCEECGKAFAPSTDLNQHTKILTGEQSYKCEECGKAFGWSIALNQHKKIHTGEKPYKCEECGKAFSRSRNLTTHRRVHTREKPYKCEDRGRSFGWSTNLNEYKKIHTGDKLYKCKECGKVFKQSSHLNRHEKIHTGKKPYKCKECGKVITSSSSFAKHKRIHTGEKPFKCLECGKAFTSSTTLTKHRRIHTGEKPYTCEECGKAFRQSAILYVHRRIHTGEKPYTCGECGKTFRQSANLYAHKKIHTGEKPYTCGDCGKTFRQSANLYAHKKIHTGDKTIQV
Chain of ZNF721 DBD1 (Q8TF20 17-449): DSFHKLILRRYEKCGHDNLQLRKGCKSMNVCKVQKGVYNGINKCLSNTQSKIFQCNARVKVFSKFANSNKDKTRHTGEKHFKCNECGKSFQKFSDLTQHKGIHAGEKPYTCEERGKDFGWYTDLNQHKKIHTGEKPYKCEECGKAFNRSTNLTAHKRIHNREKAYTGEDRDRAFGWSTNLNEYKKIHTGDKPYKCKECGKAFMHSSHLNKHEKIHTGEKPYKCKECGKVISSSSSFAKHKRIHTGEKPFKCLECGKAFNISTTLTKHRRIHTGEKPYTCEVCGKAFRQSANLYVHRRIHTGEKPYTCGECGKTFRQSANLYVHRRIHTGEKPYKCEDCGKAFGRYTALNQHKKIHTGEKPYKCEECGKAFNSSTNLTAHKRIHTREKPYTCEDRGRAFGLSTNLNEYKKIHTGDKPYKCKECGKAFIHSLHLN

Consider CACCCCCAAC, for which the binding signal in the assay with ZNF721 full-length was found to be 0.118 relative 10-mer count; with ZNF721 DBD1, 0.00514 relative 10-mer count; with ZNF721 DBD2, 0.0114 relative 10-mer count.

For the sequence ACCCGCCCAC, the values for the binding signal with ZNF721 full-length, in the assay with ZNF721 DBD1 and with ZNF721 DBD2 were 0.115 relative 10-mer count, 0.00413 relative 10-mer count and 0.00288 relative 10-mer count, respectively.

For the sequence CCCCTCTCCC, the binding signal with ZNF721 full-length is 0.107 relative 10-mer count; in the assay with ZNF721 DBD1, 0.00454 relative 10-mer count; with ZNF721 DBD2, 0.00204 relative 10-mer count.

With GAAAAAAGCA, the binding signal with ZNF721 full-length came out at 0.344 relative 10-mer count; with ZNF721 DBD1, 0.0533 relative 10-mer count; with ZNF721 DBD2 it was 0.15 relative 10-mer count.

Regarding CCCCCGCGCC, the results for the binding signal with ZNF721 full-length, in the assay with ZNF721 DBD1 and with ZNF721 DBD2 were 0.116 relative 10-mer count, 0.00381 relative 10-mer count and 0.00336 relative 10-mer count, respectively.

Turning to CCGCCCCCAC, the binding signal in the assay with ZNF721 full-length came to 0.178 relative 10-mer count; with ZNF721 DBD1, 0.00821 relative 10-mer count; with ZNF721 DBD2 it was 0.0036 relative 10-mer count.

As to AAAAAAGGCA, the binding signal in the assay with ZNF721 full-length turned out to be 0.18 relative 10-mer count; with ZNF721 DBD1, 0.00284 relative 10-mer count; with ZNF721 DBD2 it was 0.13 relative 10-mer count.

For CACCCCATCC, the binding signal stood at 0.11 relative 10-mer count in the assay with ZNF721 full-length, 0.00372 relative 10-mer count with ZNF721 DBD1 and 0.00575 relative 10-mer count with ZNF721 DBD2.

As to CCCACACACC, the binding signal with ZNF721 full-length came to 0.114 relative 10-mer count; in the assay with ZNF721 DBD1, 0.00449 relative 10-mer count; with ZNF721 DBD2 it was 0.00455 relative 10-mer count.

In the case of CCCCACCCCA, the binding signal stood at 0.297 relative 10-mer count in the assay with ZNF721 full-length, 0.0112 relative 10-mer count with ZNF721 DBD1 and 0.00288 relative 10-mer count with ZNF721 DBD2.

For the sequence CCCCCAACCA, the binding signal came out at 0.118 relative 10-mer count with ZNF721 full-length, 0.00477 relative 10-mer count with ZNF721 DBD1 and 0.00503 relative 10-mer count in the assay with ZNF721 DBD2.

Take CCCGCCCCTC: the values for the binding signal with ZNF721 full-length, in the assay with ZNF721 DBD1 and in the assay with ZNF721 DBD2 were 0.127 relative 10-mer count, 0.00633 relative 10-mer count and 0.00144 relative 10-mer count, respectively.

In the case of ACCCACCACC, the binding signal with ZNF721 full-length turned out to be 0.214 relative 10-mer count; with ZNF721 DBD1 it was 0.0104 relative 10-mer count; with ZNF721 DBD2 it was 0.00791 relative 10-mer count.

On to CACCCCGCCA, for which the binding signal with ZNF721 full-length was determined as 0.108 relative 10-mer count; in the assay with ZNF721 DBD1, 0.00404 relative 10-mer count; with ZNF721 DBD2 it was 0.00455 relative 10-mer count.

In the case of CACACCCCCC, the figures for the binding signal with ZNF721 full-length, in the assay with ZNF721 DBD1 and in the assay with ZNF721 DBD2 were 0.146 relative 10-mer count, 0.00514 relative 10-mer count and 0.0018 relative 10-mer count, respectively.

Take CGCCCCCCAC: the binding signal with ZNF721 full-length came to 0.156 relative 10-mer count; with ZNF721 DBD1, 0.00679 relative 10-mer count; in the assay with ZNF721 DBD2, 0.00407 relative 10-mer count.

For the sequence CACGCCCACC, the figures for the binding signal with ZNF721 full-length, with ZNF721 DBD1 and in the assay with ZNF721 DBD2 were 0.123 relative 10-mer count, 0.00518 relative 10-mer count and 0.00947 relative 10-mer count, respectively.

For the sequence CCCACCAACC, the binding signal with ZNF721 full-length worked out at 0.171 relative 10-mer count; with ZNF721 DBD1 it was 0.00794 relative 10-mer count; with ZNF721 DBD2, 0.00563 relative 10-mer count.

On to CAGCGTTACC, for which the binding signal amounted to 0.138 relative 10-mer count with ZNF721 full-length, 0.00147 relative 10-mer count in the assay with ZNF721 DBD1 and 0.297 relative 10-mer count with ZNF721 DBD2.

With CTCCCCCACC, the binding signal stood at 0.191 relative 10-mer count with ZNF721 full-length, 0.0104 relative 10-mer count with ZNF721 DBD1 and 0.00348 relative 10-mer count in the assay with ZNF721 DBD2.

Turning to CTCCACCCCC, the binding signal with ZNF721 full-length turned out to be 0.178 relative 10-mer count; with ZNF721 DBD1, 0.00812 relative 10-mer count; with ZNF721 DBD2 it was 0.00467 relative 10-mer count.

For CCCGCCCCGC, the binding signal turned out to be 0.154 relative 10-mer count in the assay with ZNF721 full-length, 0.00518 relative 10-mer count in the assay with ZNF721 DBD1 and 0.00144 relative 10-mer count with ZNF721 DBD2.

Regarding AGGCAACACT, the binding signal with ZNF721 full-length came to 0.174 relative 10-mer count; with ZNF721 DBD1, 0.00697 relative 10-mer count; with ZNF721 DBD2, 0.391 relative 10-mer count.

Take CCGCCACCAC: the binding signal with ZNF721 full-length was 0.106 relative 10-mer count; with ZNF721 DBD1, 0.00417 relative 10-mer count; in the assay with ZNF721 DBD2, 0.0036 relative 10-mer count.

Consider CCCGACCCCA, for which the binding signal in the assay with ZNF721 full-length came to 0.112 relative 10-mer count; in the assay with ZNF721 DBD1, 0.00399 relative 10-mer count; in the assay with ZNF721 DBD2 it was 0.0012 relative 10-mer count.

As for AAAAACAAGC, the binding signal came to 0.123 relative 10-mer count in the assay with ZNF721 full-length, 0.0116 relative 10-mer count in the assay with ZNF721 DBD1 and 0.0483 relative 10-mer count with ZNF721 DBD2.

As for ACCCGCCCCA, the binding signal with ZNF721 full-length is 0.109 relative 10-mer count; in the assay with ZNF721 DBD1 it was 0.00307 relative 10-mer count; with ZNF721 DBD2, 0.0012 relative 10-mer count.

For the sequence ACCCCTCCAC, the binding signal with ZNF721 full-length came out at 0.11 relative 10-mer count; with ZNF721 DBD1, 0.00472 relative 10-mer count; with ZNF721 DBD2 it was 0.00419 relative 10-mer count.

Consider CCCCACCACA, for which the binding signal with ZNF721 full-length worked out at 0.148 relative 10-mer count; in the assay with ZNF721 DBD1, 0.00505 relative 10-mer count; in the assay with ZNF721 DBD2, 0.00527 relative 10-mer count.

As to CCCCCCACCA, the binding signal in the assay with ZNF721 full-length was determined as 0.231 relative 10-mer count; with ZNF721 DBD1, 0.00904 relative 10-mer count; with ZNF721 DBD2, 0.00863 relative 10-mer count.
